Test results taken from PubChem BioAssay AID1159580 (chemical genetic matrix, 2015).
Values joined by “and” are separate entries in the source; they are usually repeats but may differ in a detail not shown here. Identical values can stand only once. Hit rate of the full screen: of about 5,500 compounds, about 2,000 (36%) were called active. Inconclusive results (about 18%) are left out. Rule as the data show it: active = normalized growth mostly below about 0.91 (no sharp cut-off); inconclusive = no clear call, values can overlap the other calls; inactive = mostly above about 0.92. The list shows a part of the results.

Experiment: chemical genetic growth profiling, strain panel (AID 1159580);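 also: tested at 20 µM; growth read once vehicle control cultures reached saturation at 30 °C; 1 = growth at the plate median or of vehicle wells; lower values mean less growth of the strain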
Details: S. cerevisiae deletion strains, growth OD

Measured: normalized growth

CC(=O)O[C@@H]1C2CC[C@@H]3C1(C[C@@H](O)[C@@]1(O)[C@@H](C[C@H](O)C1(C)C)[C@]3(C)O)C[C@@]2(C)O (stereo partly drawn)
inactive: locus YAL021C, strain ccr4, hits give low values 0.996 | locus YAL026C, strain drs2, hits give low values 0.984 | locus YAL030W, strain snc1, hits give low values 0.992 | locus YBL061C, strain skt5, hits give low values 1 | locus YBR009C, strain hhf1, hits give low values 0.99 | locus YBR021W, strain FUR4, hits give low values 1.02 | locus YBR023C, strain chs3, hits give low values 0.997 | locus YBR171W, strain sec66, hits give low values 0.979 | locus YBR229C, strain ROT2, hits give low values 0.958 | locus YBR231C, strain swc5, hits give low values 0.997 | locus YBR279W, strain paf1, hits give low values 1 | locus YCL011C, strain gbp2, hits give low values 0.985 | locus YCL016C, strain dcc1, hits give low values 0.987 | locus YCL029C, strain bik1, hits give low values 0.974 | locus YCL061C, strain MRC1, hits give low values 0.995 | locus YCL069W, strain vba3, hits give low values 0.989 | locus YCR088W, strain abp1, hits give low values 0.988 | locus YDL005C, strain med2, hits give low values 0.976 | locus YDL035C, strain GPR1, hits give low values 0.998 | locus YDL040C, strain nat1, hits give low values 0.986 | locus YDL074C, strain BRE1, hits give low values 1.07 | locus YDL101C, strain DUN1, hits give low values 0.988 | locus YDL134C, strain PPH21, hits give low values 1.05 | locus YDL185W, strain tfp1, hits give low values 0.992 | locus YDL192W, strain arf1, hits give low values 0.992 | locus YDR001C, strain nth1, hits give low values 0.996 | locus YDR069C, strain doa4, hits give low values 0.999 | locus YDR101C, strain arx1, hits give low values 0.976 | locus YDR137W, strain rgp1, hits give low values 0.922 | locus YDR159W, strain sac3, hits give low values 0.995 | locus YDR162C, strain NBP2, hits give low values 1.01 | locus YDR195W, strain ref2 0.962 | locus YDR297W, strain sur2, hits give low values 0.989 | locus YDR318W, strain mcm21, hits give low values 0.991 | locus YDR334W, strain swr1, hits give low values 0.957 | locus YDR335W, strain msn5, hits give low values 0.999 | locus YDR388W, hits give low values 0.996 | locus YDR392W, strain spt3, hits give low values 0.993 | locus YDR502C, strain sam2, hits give low values 1 | locus YEL003W, strain gim4, hits give low values 0.988 | locus YEL037C, strain rad23, hits give low values 0.997 | locus YEL061C, strain CIN8 (second series), hits give low values 0.99 | locus YER015W, strain faa2, hits give low values 0.997 | locus YER016W, strain bim1, hits give low values 0.985 | locus YER110C, hits give low values 0.96 | locus YER111C, strain swi4, hits give low values 0.998 | locus YER155C, strain BEM2 (second series), hits give low values 0.977 | locus YER155C, strain BEM2, hits give low values 0.997 | locus YER167W, strain BCK2, hits give low values 0.998 | locus YFR010W, strain ubp6, hits give low values 0.977 | locus YGL078C, strain dbp3, hits give low values 1 | locus YGL086W, strain mad1, hits give low values 1 | locus YGL167C, strain pmr1, hits give low values 0.998 | locus YGL173C, strain kem1, hits give low values 0.987 | locus YGL227W, strain vid30, hits give low values 0.998 | locus YGL240W, strain doc1, hits give low values 0.991 | locus YGL248W, strain PDE1, hits give low values 1.02 | locus YGL253W, strain hxk2, hits give low values 0.996 | locus YGR078C, strain PAC10, hits give low values 1.01 | locus YGR135W, strain pre9, hits give low values 1.05 | locus YGR252W, strain gcn5, hits give low values 1.08 | locus YHR013C, strain ard1, hits give low values 0.984 | locus YHR027C, strain rpn1, hits give low values 0.989 | locus YHR030C, strain SLT2, hits give low values 1 and 0.972 | locus YHR079C, strain IRE1 (second series), hits give low values 0.983 | locus YHR079C, strain IRE1, hits give low values 0.959 | locus YHR094C, strain hxt1, hits give low values 0.991 | locus YHR129C, strain ARP1, hits give low values 1.01 | locus YHR142W, strain chs7, hits give low values 0.997 | locus YHR200W, strain rpn10, hits give low values 0.995 | locus YIL066C, strain RNR3, hits give low values 1 | locus YIL073C, strain SPO22, hits give low values 1.08 | locus YIL125W, strain kgd1, hits give low values 0.971 | locus YIR030C, strain dcg1, hits give low values 0.993 | locus YJL092W, strain hpr5, hits give low values 0.985 | locus YJL095W, strain BCK1 (second series), hits give low values 0.996 | locus YJL095W, strain BCK1, hits give low values 1.06 and 0.981 | locus YJL115W, strain asf1, hits give low values 0.969 | locus YJL129C, strain trk1, hits give low values 0.992 | locus YJL134W, strain LCB3, hits give low values 0.99 | locus YJL154C, strain vps35, hits give low values 0.983 | locus YJL164C, strain tpk1, hits give low values 0.995 | locus YJL166W, strain qcr8, hits give low values 0.999 | locus YJL168C, strain set2, hits give low values 0.995 | locus YJL187C, strain SWE1 (second series), hits give low values 0.995 | locus YJL187C, strain SWE1, hits give low values 0.994 | locus YJR066W, strain TOR1, hits give low values 0.961 | locus YKL009W, strain mrt4, hits give low values 0.992 | locus YKL068W, hits give low values 0.988 | locus YKL085W, strain MDH1 (second series), hits give low values 0.999 | locus YKL085W, strain MDH1, hits give low values 0.999 | locus YKL160W, strain elf1, hits give low values 0.998 | locus YKL190W, strain CNB1, hits give low values 1.01 | locus YKR001C, strain vps1, hits give low values 0.997 | locus YKR026C, strain gcn3, hits give low values 0.987 | locus YKR091W, strain srl3, hits give low values 1 | locus YLL001W, strain dnm1, hits give low values 0.991 | locus YLL026W, hits give low values 0.993 | locus YLL041C, strain sdh2, hits give low values 0.989 | locus YLR027C, strain aat2, hits give low values 0.985 | locus YLR039C, strain RIC1, hits give low values 1.19 | locus YLR058C, strain SHM2, hits give low values 0.993 | locus YLR102C, strain apc9, hits give low values 0.999 | locus YLR113W, strain HOG1, hits give low values 0.987 | locus YLR221C, strain rsa3, hits give low values 0.992 | locus YLR258W, strain gsy2, hits give low values 0.983 | locus YLR262C, strain YPT6 (second series), hits give low values 1 | locus YLR268W, strain sec22, hits give low values 0.987 | locus YLR320W, strain mms22, hits give low values 1.01 | locus YLR342W, strain FKS1 (second series), hits give low values 0.986 | locus YLR342W, strain FKS1, hits give low values 1 | locus YLR357W, strain rsc2, hits give low values 0.995 | locus YLR370C, strain arc18, hits give low values 1 | locus YLR371W, strain rom2, hits give low values 1 | locus YLR384C, strain iki3, hits give low values 0.99 | locus YLR418C, strain cdc73, hits give low values 1.01 | locus YML016C, strain PPZ1, hits give low values 0.99 | locus YML032C, strain rad52, hits give low values 0.99 | locus YML120C, strain ndi1, hits give low values 0.994 | locus YML124C, strain tub3, hits give low values 1 | locus YMR058W, strain fet3, hits give low values 0.984 | locus YMR078C, strain ctf18, hits give low values 0.99 | locus YMR125W, strain sto1, hits give low values 0.981 | locus YMR129W, hits give low values 0.993 | locus YMR205C, strain PFK2, hits give low values 1.01 | locus YMR223W, strain ubp8, hits give low values 1.01 | locus YMR231W, strain pep5, hits give low values 0.993 | locus YMR263W, strain SAP30, hits give low values 0.991 | locus YMR307W, strain GAS1, hits give low values 1.16 | locus YNL067W, strain RPL9B, hits give low values 1.01 | locus YNL071W, strain lat1, hits give low values 0.981 | locus YNL153C, strain GIM3, hits give low values 0.994 | locus YNL183C, strain NPR1, hits give low values 0.952 | locus YNL209W, strain ssb2, hits give low values 0.987 | locus YNL233W, strain BNI4, hits give low values 1.05 | locus YNL248C, strain rpa49, hits give low values 0.98 | locus YNL250W, strain rad50, hits give low values 0.974 | locus YNL271C, strain bni1, hits give low values 1 | locus YNL298W, strain CLA4, hits give low values 0.992 | locus YNL307C, strain MCK1, hits give low values 0.99 | locus YNL322C, strain KRE1 (second series), hits give low values 0.99 | locus YNL322C, strain KRE1, hits give low values 0.992 | locus YNR049C, strain mso1, hits give low values 0.996 | locus YNR052C, strain pop2, hits give low values 1.01 | locus YOL006C, strain TOP1, hits give low values 1.16 | locus YOL012C, strain htz1 1.28 | locus YOL147C, strain pex11, hits give low values 1 | locus YOR001W, strain rrp6, hits give low values 0.987 | locus YOR061W, strain CKA2, hits give low values 0.985 | locus YOR069W, strain VPS5, hits give low values 1.01 | locus YOR070C, strain gyp1, hits give low values 0.985 | locus YOR080W, strain dia2, hits give low values 0.997 | locus YOR083W, strain WHI5, hits give low values 1 | locus YOR106W, strain vam3, hits give low values 0.985 | locus YOR136W, strain idh2, hits give low values 0.995 | locus YOR144C, strain elg1, hits give low values 0.994 | locus YOR184W, strain ser1, hits give low values 0.992 | locus YOR231W, strain MKK1, hits give low values 0.963 | locus YOR265W, strain rbl2, hits give low values 0.994 | locus YOR270C, strain vph1, hits give low values 0.984 | locus YOR290C, strain snf2, hits give low values 1 | locus YOR316C, strain cot1, hits give low values 0.987 | locus YPL051W, strain arl3, hits give low values 1.01 | locus YPL078C, strain atp4, hits give low values 0.996 | locus YPL106C, strain sse1, hits give low values 0.98 | locus YPL240C, strain hsp82, hits give low values 0.98 | locus YPL241C, strain CIN2, hits give low values 1.01 | locus YPL256C, strain CLN2, hits give low values 0.995 | locus YPR119W, strain clb2, hits give low values 0.992 | locus YPR141C, strain kar3, hits give low values 0.979 | locus YPR163C, strain tif3, hits give low values 1.01 | locus YPR167C, strain met16, hits give low values 1 | strain wtn01, hits give low values 0.985
